{"source": "PubChem BioAssay (NCI)", "note": "This is part of a sample that, as a whole, favours compounds with a hit. Of some 79,000 tested, about 15% had one in any assay. Values without a mark were called inactive. Active and inactive are the calls of the source. Rule as the data show it: active = growth inhibition above about 70%; inactive = the rest.", "data": [{"test": "NCI Yeast Anticancer Drug Screen. Data for the cln2 rad14 strain (AID 165);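 also: 0% = growth equal to vehicle treated cultures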", "settings": "S. cerevisiae cln2 rad14 strain, stronger effect = higher value; at 50.0 µM unless noted", "summary_of_the_method": "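The screen exposed genetically defined yeast (cln2 rad14) to test compounds and scored growth inhibition relative to vehicle-treated controls.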", "values": [{"smiles": "NC(=O)C1CC1", "growth inhibition": "-7.7%"}, {"smiles": "CNC(=O)C1C(=O)NC(=O)C1=C1CCCC1", "note": "(centres undefined)", "growth inhibition": "-58.8%"}, {"smiles": "Cc1cc(Cl)ccc1NC(=O)C1C(=O)N(c2ccc(Cl)cc2C)C(=O)/C1=N\\N", "note": "(centres undefined)", "growth inhibition": "-18.9%"}, {"smiles": "CC[N+](CC)(CC)Cc1cn(S(=O)(=O)c2ccccc2)c2ccccc12", "growth inhibition": "-64.7%"}, {"smiles": "Cn1c(=O)c2[nH]c(Nc3cccc(Cl)c3)nc2n(C)c1=O", "growth inhibition": "-13.2%"}, {"smiles": "NC(N)=NC(N)=Nc1cc(Cl)c(Cl)cc1Cl", "growth inhibition": "98.8% (active)"}]}, {"test": "NCI Yeast Anticancer Drug Screen. Data for the bub3 strain (AID 167)", "settings": "S. cerevisiae bub3 mutant strain, stronger effect = higher value; at 50.0 µM unless noted", "summary_of_the_method": "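Steps: expose the mutant yeast strain to compound; grow alongside vehicle-treated cultures; measure growth; express inhibition against the vehicle cultures.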", "units": {"growth inhibition": "%"}, "values": [{"smiles": "CCCOC(=O)c1ccc([N+](=O)[O-])cc1", "growth inhibition": -16.7}, {"smiles": "O=C1OC2C(O)C(CO)OC2n2c1cc(=O)[nH]c2=O", "note": "(centres undefined)", "growth inhibition": 3.5}, {"smiles": "CNCCc1cn(C2OC(CO)C(O)C(O)C2O)cn1", "note": "(centres undefined)", "growth inhibition": -28.4}, {"smiles": "NC(=O)c1ccc(-c2csc(=S)[nH]2)s1", "growth inhibition": -19.1}, {"smiles": "OCCNc1ncnc2c1ncn2C1OC(CO)C(O)C1O", "note": "(centres undefined)", "growth inhibition": -20}, {"smiles": "CC1SCc2nc3ccccc3n21", "note": "(centres undefined)", "growth inhibition": 5.7}, {"smiles": "O=C1OCCOCCOCCOCCOCCOC(=O)c2cccc1n2", "growth inhibition": 12.5}, {"smiles": "O=S=Nc1c(Cl)cc(Cl)cc1Cl", "growth inhibition": 11.7}, {"smiles": "ClCc1ccccc1C(c1ccccc1)c1ccccc1", "growth inhibition": 24.9}, {"smiles": "CC(C)(C)NC(=O)CCCl", "growth inhibition": 1.8}, {"smiles": "O=C(c1ccccc1)c1ccc2c(Cl)ccc3c2c1CC3", "growth inhibition": 7.6}, {"smiles": "COC(=O)c1cc(C)n(C)c(=O)c1CN", "growth inhibition": -8.8}, {"smiles": "CN(C)C(=O)NN1CCCCCC1", "growth inhibition": 13.3}, {"smiles": "COC(=O)N/N=C(/CCC(=O)Nc1ccc(C)c(C)c1)CC(=O)C(C)(C)C", "growth inhibition": 19.1}, {"smiles": "CCCCCCCSCC(=O)OCC", "growth inhibition": -6.5}, {"smiles": "CO[C@H]1C[C@H](n2cc(C)c(=O)[nH]c2=O)O[C@@H]1CO", "growth inhibition": -9.3}, {"smiles": "C=CCc1cc2c(C)cc(=O)oc2c(C)c1OC(C)=O", "growth inhibition": -25.9}, {"smiles": "CCCCCCCCOC(=O)NC1c2ccccc2Oc2c(C)cccc21", "note": "(centres undefined)", "growth inhibition": -3.05}, {"smiles": "CC(=O)Nc1nnn(C)n1", "growth inhibition": 9.1}, {"smiles": "CNC(=O)C(C(=O)NC)c1ccccc1", "growth inhibition": -2.9}, {"smiles": "O=[n+]1c2c(n([O-])c3ccccc31)CCCCCCCCCC2", "growth inhibition": 0.95}, {"smiles": "CCOC(=O)c1cc(C)ncc1N", "growth inhibition": -0.95}, {"smiles": "N#CCCC1(CCC#N)CCCC(CCC#N)(CCC#N)C1=O", "growth inhibition": 16.8}, {"smiles": "Clc1ccc2c(c1)C(=P(c1ccccc1)(c1ccccc1)c1ccccc1)c1cc(Cl)cc(Cl)c1-2", "growth inhibition": 39.3}, {"smiles": "CCCCN1CCC(N)=NC1=O", "growth inhibition": -5.6}, {"smiles": "CC1CCCN1CCOC(=O)C(c1ccccc1)C1CCCC1", "note": "(centres undefined)", "growth inhibition": 3.3}, {"smiles": "CCc1n[nH]c(=O)n1-n1c(C)ccc1C", "growth inhibition": -33}, {"smiles": "NC(Cc1cc(Br)c(Oc2ccc(O)cc2)c(Br)c1)C(=O)O", "note": "(centres undefined)", "growth inhibition": 2.55}, {"smiles": "O=C1C=CC=C/C1=C1/SC(c2ccccc2)=C(O)N1c1ccccc1", "growth inhibition": -19.9}, {"smiles": "CC(=O)C(C)(CC#N)C(CC=O)CCC#N", "note": "(centres undefined)", "growth inhibition": 14}, {"smiles": "Cc1c2ccncc2c(C)c2c1[nH]c1ccc(O)cc12", "growth inhibition": 19.5}, {"smiles": "CC1(C)OC(=O)N=C1c1ccccc1Cl", "growth inhibition": -15.6}, {"smiles": "O=Nc1c(O)c2ccccc2[nH]c1=O", "growth inhibition": 57.5}, {"smiles": "Cc1ccc2[nH]c(C(=O)O)cc2c1", "growth inhibition": 9}]}, {"test": "NCI Yeast Anticancer Drug Screen. Data for the mlh1 rad18 strain (AID 175)", "settings": "S. cerevisiae mlh1 rad18 strain growth inhibition, stronger effect = higher value; at 50.0 µM unless noted", "summary_of_the_method": "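Compound-treated yeast growth, normalised to vehicle controls. Strain bears defined DNA repair mutations.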", "values": [{"smiles": "CCCOC(=O)c1ccc([N+](=O)[O-])cc1", "growth inhibition": "-23.1%"}, {"smiles": "O=C1OC2C(O)C(CO)OC2n2c1cc(=O)[nH]c2=O", "note": "(centres undefined)", "growth inhibition": "-5.35%"}, {"smiles": "CNCCc1cn(C2OC(CO)C(O)C(O)C2O)cn1", "note": "(centres undefined)", "growth inhibition": "-13.3%"}, {"smiles": "NC(=O)C1CC1", "growth inhibition": "-4%"}, {"smiles": "NC(=O)c1ccc(-c2csc(=S)[nH]2)s1", "growth inhibition": "-5.35%"}, {"smiles": "OCCNc1ncnc2c1ncn2C1OC(CO)C(O)C1O", "note": "(centres undefined)", "growth inhibition": "22%"}, {"smiles": "CC1SCc2nc3ccccc3n21", "note": "(centres undefined)", "growth inhibition": "-35.5%"}, {"smiles": "CNC(=O)C1C(=O)NC(=O)C1=C1CCCC1", "note": "(centres undefined)", "growth inhibition": "-14.6%"}, {"smiles": "O=C1OCCOCCOCCOCCOCCOC(=O)c2cccc1n2", "growth inhibition": "16.1%"}, {"smiles": "O=S=Nc1c(Cl)cc(Cl)cc1Cl", "growth inhibition": "-0.6%"}, {"smiles": "ClCc1ccccc1C(c1ccccc1)c1ccccc1", "growth inhibition": "21.9%"}, {"smiles": "CC(C)(C)NC(=O)CCCl", "growth inhibition": "41.8%"}, {"smiles": "O=C(c1ccccc1)c1ccc2c(Cl)ccc3c2c1CC3", "growth inhibition": "-8.45%"}, {"smiles": "COC(=O)c1cc(C)n(C)c(=O)c1CN", "growth inhibition": "0.8%"}, {"smiles": "CN(C)C(=O)NN1CCCCCC1", "growth inhibition": "-13.3%"}, {"smiles": "COC(=O)N/N=C(/CCC(=O)Nc1ccc(C)c(C)c1)CC(=O)C(C)(C)C", "growth inhibition": "-1.9%"}, {"smiles": "CCCCCCCSCC(=O)OCC", "growth inhibition": "-5.75%"}, {"smiles": "CO[C@H]1C[C@H](n2cc(C)c(=O)[nH]c2=O)O[C@@H]1CO", "growth inhibition": "-25.8%"}, {"smiles": "Cc1cc(Cl)ccc1NC(=O)C1C(=O)N(c2ccc(Cl)cc2C)C(=O)/C1=N\\N", "note": "(centres undefined)", "growth inhibition": "9.7%"}, {"smiles": "C=CCc1cc2c(C)cc(=O)oc2c(C)c1OC(C)=O", "growth inhibition": "-2.45%"}, {"smiles": "CCCCCCCCOC(=O)NC1c2ccccc2Oc2c(C)cccc21", "note": "(centres undefined)", "growth inhibition": "12.9%"}, {"smiles": "CC(=O)Nc1nnn(C)n1", "growth inhibition": "-3.45%"}, {"smiles": "CNC(=O)C(C(=O)NC)c1ccccc1", "growth inhibition": "10.8%"}, {"smiles": "O=[n+]1c2c(n([O-])c3ccccc31)CCCCCCCCCC2", "growth inhibition": "7.9%"}, {"smiles": "CCOC(=O)c1cc(C)ncc1N", "growth inhibition": "3.3%"}, {"smiles": "CC[N+](CC)(CC)Cc1cn(S(=O)(=O)c2ccccc2)c2ccccc12", "growth inhibition": "5.95%"}, {"smiles": "N#CCCC1(CCC#N)CCCC(CCC#N)(CCC#N)C1=O", "growth inhibition": "11.2%"}, {"smiles": "Clc1ccc2c(c1)C(=P(c1ccccc1)(c1ccccc1)c1ccccc1)c1cc(Cl)cc(Cl)c1-2", "growth inhibition": "64.6%"}, {"smiles": "CCCCN1CCC(N)=NC1=O", "growth inhibition": "-4.15%"}, {"smiles": "CC1CCCN1CCOC(=O)C(c1ccccc1)C1CCCC1", "note": "(centres undefined)", "growth inhibition": "11.2%"}, {"smiles": "CCc1n[nH]c(=O)n1-n1c(C)ccc1C", "growth inhibition": "-15.2%"}, {"smiles": "NC(Cc1cc(Br)c(Oc2ccc(O)cc2)c(Br)c1)C(=O)O", "note": "(centres undefined)", "growth inhibition": "20.9%"}, {"smiles": "Cn1c(=O)c2[nH]c(Nc3cccc(Cl)c3)nc2n(C)c1=O", "growth inhibition": "17.1%"}, {"smiles": "NC(N)=NC(N)=Nc1cc(Cl)c(Cl)cc1Cl", "growth inhibition": "99.3% (active)"}, {"smiles": "O=C1C=CC=C/C1=C1/SC(c2ccccc2)=C(O)N1c1ccccc1", "growth inhibition": "-18.5%"}, {"smiles": "CC(=O)C(C)(CC#N)C(CC=O)CCC#N", "note": "(centres undefined)", "growth inhibition": "-1%"}, {"smiles": "Cc1c2ccncc2c(C)c2c1[nH]c1ccc(O)cc12", "growth inhibition": "58.9%"}, {"smiles": "CC1(C)OC(=O)N=C1c1ccccc1Cl", "growth inhibition": "7.65%"}, {"smiles": "O=Nc1c(O)c2ccccc2[nH]c1=O", "growth inhibition": "30.4%"}]}]}
